# Pf apPOL block: Pf-apPOL DNA polymerase inhibition | AID 1794808 | Recombinant Pf-apPOL, molecular beacon fluorescence, 1.5 h | inhibition, % at 10 µM | 210,000 tested, 0.25% active
# mHTT-CaM PPI inh: inhibitors of human mutant huntingtin-calmodulin interaction. 190,000 tested, 3.6% active. inhibition, % at 15 µM. AlphaScreen His-mHTT/GST-CaM binding, luminescence. P42858;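 also: 0% = both proteins with DMSO and 100% = one protein alone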
# * = called active by the depositor. The entries come from a sample that favours hits as a whole. Rule as the data show it: active = inhibition above about 50%; inactive = the rest.
SMILES,Pf apPOL block,mHTT-CaM PPI inh
CC1(C)OC(=O)C(=Cc2ccc(-c3cccc(Cl)c3)o2)C(=O)O1,6,55*
O=C1/C(=C/c2ccco2)CC2CC1C/C(=C\c1ccco1)C2=O,2,47
Cc1ccc2n1CCN(C(=O)NCCc1ccccc1)C2C(C)C (stereo not drawn),-3,54*
CCOc1ccc2nc(NC(=O)C(C)n3nc(-c4ccc(C)cc4)ccc3=O)sc2c1 (stereo not drawn),-10,-12
O=C(CCn1c(=O)[nH]c2ccsc2c1=O)NCCc1ccccc1Cl,-5,5
O=C1C(=O)N(Cc2ccc(Cl)c(Cl)c2)c2ccc(Br)cc21,2,100*

# High-throughput results: PubChem BioAssay, University of Kansas High Throughput Screening Laboratory
